Measured values published in PubChem BioAssay (NCI).
“And” between values parts separate entries of the source, which are not always exact repeats. Equal entries are not always repeated. The panel holds about 83,000 compounds, 20% with a hit somewhere; the sample as a whole holds those more often.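 Method: cells in 96-well plates; compound added at one concentration; 48 h incubation; percent growth measured; values under 10 scored active.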 The source made the active and inactive calls.

Tests used:
Experiment in all cases: NCI-60 one-dose screen, 48 h (100 = growth as untreated, 0 = no growth, -100 = all killed)
Settings in all cases: 10 µM unless noted
NCI-H23 lung = system: NCI-H23 lung
NCI-H226 lung = system: NCI-H226 lung
NCI-H322M lung = system: NCI-H322M lung
HOP-62 NSCLC = system: HOP-62 NSCLC
NCI-H460 lung = system: NCI-H460 lung
HOP-92 NSCLC = system: HOP-92 NSCLC
NCI-H522 lung = system: NCI-H522 lung
A549/ATCC NSCLC = system: A549/ATCC NSCLC
786-0 renal = system: 786-0 renal
COLO 205 colon = system: COLO 205 colon
DU-145 prostate = system: DU-145 prostate
K-562 leukemia = system: K-562 leukemia
MALME-3M melanoma = system: MALME-3M melanoma
MDA-MB-231 breast = system: MDA-MB-231 breast
RXF 393 renal = system: RXF 393 renal
SF-268 CNS = system: SF-268 CNS
SF-295 CNS = system: SF-295 CNS
SF-539 CNS = system: SF-539 CNS
UACC-257 melanoma = system: UACC-257 melanoma
M14 melanoma = system: M14 melanoma

Measured: growth

O=C(N=Nc1c(O)[nH]c2ccccc12)Nc1ccc(Br)cc1
inactive: NCI-H23 lung 101% | NCI-H226 lung 83.6% | NCI-H322M lung 70.9% | HOP-62 NSCLC 98.4% | NCI-H460 lung 92.1% | HOP-92 NSCLC 66.5% | NCI-H522 lung 72.3% | A549/ATCC NSCLC 98.9% | 786-0 renal 89.6% | COLO 205 colon 97.8% | DU-145 prostate 93.3% | K-562 leukemia 79% | MALME-3M melanoma 86.1% | MDA-MB-231 breast 110% | RXF 393 renal 82.4% | SF-268 CNS 86.2% | SF-295 CNS 93% | SF-539 CNS 83.6% | UACC-257 melanoma 115% | M14 melanoma 89.8%

C=C1CC[C@@H]2[C@](C)(COC(C)=O)[C@H](OC(C)=O)CC[C@@]2(C)[C@@H]1CC(Nc1ccc(S(=O)(=O)Nc2nccs2)cc1)C1=CCOC1=O (stereo not given in full)
inactive: NCI-H23 lung 38.1% | NCI-H322M lung 59.9% | HOP-62 NSCLC 120% | NCI-H460 lung 29.5% | HOP-92 NSCLC 54% | A549/ATCC NSCLC 43.7% | DU-145 prostate 22.3% | SF-268 CNS 21.3% | SF-295 CNS 73% | UACC-257 melanoma 22.4%
active: NCI-H226 lung -14% | NCI-H522 lung -61.9% | 786-0 renal 6.27% | COLO 205 colon -24.6% | K-562 leukemia 3.4% | MALME-3M melanoma 0.4% | MDA-MB-231 breast 5.69% | RXF 393 renal -50.6% | SF-539 CNS -67.1% | M14 melanoma 8.12%

C=C1C(=O)O[C@H]2[C@H]1CC/C(COC(=O)NCCCCNC(=O)OC/C1=C/CC[C@@]3(C)O[C@H]3[C@H]3OC(=O)C(=C)[C@@H]3CC1)=C\CC[C@@]1(C)O[C@@H]21
active: HOP-92 NSCLC -32.8% | NCI-H522 lung -61.4% | COLO 205 colon -43.4% | K-562 leukemia 4.14% | MALME-3M melanoma -39.3% | RXF 393 renal -30.2% | SF-539 CNS -23.6% | UACC-257 melanoma 2.94%
inactive: NCI-H23 lung 38.3% | NCI-H226 lung 53.2% | NCI-H322M lung 98.5% | HOP-62 NSCLC 73.8% | NCI-H460 lung 102% | A549/ATCC NSCLC 94.9% | 786-0 renal 22.7% | DU-145 prostate 45.8% | MDA-MB-231 breast 24% | SF-268 CNS 48.7% | SF-295 CNS 99% | M14 melanoma 11.5%

COc1cc2ncnc(Nc3ccc(F)c(Cl)c3)c2cc1OCC(=O)N1CCCCC1
inactive: NCI-H23 lung 91% | NCI-H226 lung 86.8% | NCI-H322M lung 29% | HOP-62 NSCLC 103% | NCI-H460 lung 95.5% | HOP-92 NSCLC 81.6% | NCI-H522 lung 33.1% | A549/ATCC NSCLC 67.8% | 786-0 renal 78.2% | COLO 205 colon 96% | DU-145 prostate 53.8% | K-562 leukemia 73.6% | MALME-3M melanoma 99.1% | MDA-MB-231 breast 105% | RXF 393 renal 84.8% | SF-268 CNS 80% | SF-295 CNS 92.1% | SF-539 CNS 104% | UACC-257 melanoma 101% | M14 melanoma 85.5%

COc1ccccc1/C=C/C(=O)/C=C/c1ccccc1OC
8.73% (active) and 21.3% (inactive): SF-268 CNS
-10.9% (active) and 33.9% (inactive): HOP-92 NSCLC
17.5% (inactive) and 8.92% (active): MDA-MB-231 breast
10.4% (inactive) and -31% (active): SF-295 CNS
active: NCI-H226 lung -30.6% | HOP-62 NSCLC -22.7% and -19.7% | NCI-H460 lung 2.27% and -3.65% | NCI-H522 lung -84.5% and -58.5% | A549/ATCC NSCLC -13.8% and -7.39% | 786-0 renal -56.9% and -47.8% | COLO 205 colon -73.7% and -57.9% | DU-145 prostate -11.9% and -11.3% | MALME-3M melanoma -33.8% and 2.49% | RXF 393 renal -87.5% and -89.7% | SF-539 CNS 3.38% and -29.1% | UACC-257 melanoma -29.2% and 6.89% | M14 melanoma 8.11% and -49.7%
inactive: NCI-H322M lung 30.6% and 38.9% | K-562 leukemia 10.9%
-26% (active) and 24.7% (inactive): NCI-H23 lung

COc1ccc(/C=C(\C#N)c2cc3ccccc3[nH]2)cc1
active: NCI-H522 lung 6.84% | COLO 205 colon 9.11% | M14 melanoma 1.53%
inactive: NCI-H23 lung 33.2% | NCI-H226 lung 88% | NCI-H322M lung 49.9% | HOP-62 NSCLC 33.2% | NCI-H460 lung 12.7% | HOP-92 NSCLC 44% | A549/ATCC NSCLC 37.5% | 786-0 renal 42.1% | DU-145 prostate 31.1% | K-562 leukemia 11.4% | MALME-3M melanoma 52% | MDA-MB-231 breast 51.9% | RXF 393 renal 48% | SF-268 CNS 39.1% | SF-295 CNS 35.7% | SF-539 CNS 21.3% | UACC-257 melanoma 52.2%

O=C(CCCCCCCCC(=O)N/N=C\c1ccccc1O)N/N=C\c1ccccc1O
active: NCI-H226 lung -5.86% | HOP-62 NSCLC 0.588% | NCI-H460 lung -11.3% | 786-0 renal 3.41% | M14 melanoma -9%
inactive: NCI-H23 lung 39.9% | NCI-H322M lung 19.5% | HOP-92 NSCLC 41.9% | NCI-H522 lung 34.3% | A549/ATCC NSCLC 17.1% | COLO 205 colon 43.1% | DU-145 prostate 26.7% | K-562 leukemia 16.4% | MALME-3M melanoma 15.1% | MDA-MB-231 breast 38.1% | RXF 393 renal 31.1% | SF-268 CNS 14.6% | SF-295 CNS 36% | SF-539 CNS 16.7% | UACC-257 melanoma 20.2%

Oc1ccccc1C=Nc1ccc(N2CCN(c3ccccc3)CC2)cc1
inactive: NCI-H23 lung 93.4% | NCI-H226 lung 110% | NCI-H322M lung 98.2% | HOP-62 NSCLC 74.7% | NCI-H460 lung 111% | HOP-92 NSCLC 99.5% | NCI-H522 lung 95.7% | A549/ATCC NSCLC 92.1% | 786-0 renal 94.1% | COLO 205 colon 93.7% | DU-145 prostate 104% | K-562 leukemia 80.7% | MALME-3M melanoma 114% | MDA-MB-231 breast 100% | RXF 393 renal 97.7% | SF-268 CNS 99.2% | SF-295 CNS 103% | SF-539 CNS 77.2% | UACC-257 melanoma 97% | M14 melanoma 96.3%

C=C(CNCCO)[C@@H]1CC[C@]2(CO)CC[C@]3(C)[C@H](CC[C@@H]4[C@@]5(C)CCC(NCCc6ccc(O)cc6)C(C)(C)[C@@H]5CC[C@]43C)[C@@H]12 (stereo not given in full)
active: NCI-H23 lung -63% | NCI-H226 lung -47.6% | NCI-H322M lung -41% | HOP-62 NSCLC -84.4% | NCI-H460 lung -80.4% | HOP-92 NSCLC -66.1% | NCI-H522 lung -79.5% | A549/ATCC NSCLC -71.3% | 786-0 renal -92.8% | COLO 205 colon -84.4% | DU-145 prostate -84.1% | K-562 leukemia -57.3% | MALME-3M melanoma -86.8% | MDA-MB-231 breast -80% | RXF 393 renal -85.7% | SF-268 CNS -74.8% | SF-295 CNS -85.4% | SF-539 CNS -93.6% | UACC-257 melanoma -86.3% | M14 melanoma -91.6%

Cc1ccc(-c2nc3nc(-c4ccc(Br)cc4)nc(N4CCCNCC4)c3o2)cc1
active: NCI-H460 lung -73% | A549/ATCC NSCLC -74.7% | 786-0 renal -90.6% | COLO 205 colon -49% | K-562 leukemia -48.4% | MDA-MB-231 breast -57% | SF-539 CNS 3.79% | M14 melanoma -54.2%
inactive: NCI-H23 lung 97.9% | NCI-H226 lung 103% | NCI-H322M lung 68.9% | HOP-62 NSCLC 82% | HOP-92 NSCLC 91.7% | NCI-H522 lung 72.6% | DU-145 prostate 14.2% | MALME-3M melanoma 88.3% | RXF 393 renal 87.1% | SF-268 CNS 98.6% | SF-295 CNS 69.2% | UACC-257 melanoma 103%

COC1=CC(=O)C(OC)=C(O)C1=O
inactive: NCI-H23 lung 99.1% | NCI-H226 lung 102% | NCI-H322M lung 93.8% | HOP-62 NSCLC 97.9% | NCI-H460 lung 106% | HOP-92 NSCLC 106% | NCI-H522 lung 96.5% | A549/ATCC NSCLC 105% | 786-0 renal 95.7% | COLO 205 colon 103% | DU-145 prostate 109% | K-562 leukemia 103% | MALME-3M melanoma 97.7% | MDA-MB-231 breast 100% | RXF 393 renal 104% | SF-268 CNS 107% | SF-295 CNS 102% | SF-539 CNS 92.4% | UACC-257 melanoma 97.4% | M14 melanoma 97.2%

O=C(NNc1ccccc1)C1CCCN1 (stereo not given)
inactive: NCI-H23 lung 98.8% | NCI-H226 lung 80.9% | NCI-H322M lung 86% | HOP-62 NSCLC 76.7% | NCI-H460 lung 99.1% | HOP-92 NSCLC 108% | NCI-H522 lung 52.2% | A549/ATCC NSCLC 75.9% | 786-0 renal 89.2% | COLO 205 colon 103% | DU-145 prostate 60.7% | K-562 leukemia 11% | MALME-3M melanoma 76.4% | MDA-MB-231 breast 86.1% | RXF 393 renal 107% | SF-268 CNS 64.6% | SF-295 CNS 85% | SF-539 CNS 80.5% | UACC-257 melanoma 88.6% | M14 melanoma 43.1%

O=c1c2c([nH]c3ccccc13)CCCC2
inactive: NCI-H23 lung 100% and 68.1% | NCI-H226 lung 100% | NCI-H322M lung 113% and 77.7% | HOP-62 NSCLC 98.5% and 40.1% | NCI-H460 lung 99.8% and 22.8% | HOP-92 NSCLC 83.9% and 52.4% | NCI-H522 lung 92.4% and 37.6% | A549/ATCC NSCLC 93.8% and 56.3% | 786-0 renal 107% and 74.3% | DU-145 prostate 106% and 70.7% | K-562 leukemia 95.9% and 11.3% | MALME-3M melanoma 104% and 36.8% | MDA-MB-231 breast 95.8% and 54.9% | RXF 393 renal 105% and 63.4% | SF-268 CNS 98.8% and 53.2% | SF-295 CNS 95.4% and 13.1% | SF-539 CNS 99.5% and 46% | UACC-257 melanoma 100% and 58.8% | M14 melanoma 98.5% and 15.6%
94.5% (inactive) and 8.36% (active): COLO 205 colon

COc1ccc(/C=C/C(=O)c2cc3c(N)c(C(=O)Nc4ccccc4Cl)sc3nc2C)cc1
inactive: NCI-H23 lung 52.3% | NCI-H226 lung 27.4% | NCI-H322M lung 62.3% | HOP-62 NSCLC 45.3% | NCI-H460 lung 32.6% | NCI-H522 lung 15.4% | A549/ATCC NSCLC 33.8% | COLO 205 colon 69.8% | DU-145 prostate 46.3% | K-562 leukemia 38.9% | MALME-3M melanoma 21% | MDA-MB-231 breast 33.8% | SF-268 CNS 53.3% | SF-295 CNS 48.5% | SF-539 CNS 36.2% | UACC-257 melanoma 63.8% | M14 melanoma 12.1%
active: HOP-92 NSCLC 9.45% | 786-0 renal -20.4% | RXF 393 renal -3.54%
